Bioassay records deposited in PubChem by National Center for Advancing Translational Sciences (NCATS).
Sfp inh = inhibitors of Bacillus subtilis Sfp phosphopantetheinyl transferase. Potency, µM, inactives show largest response in the series, negative = inhibition, hits mostly inhibitors. Biochemical Sfp PPTase activity, qHTS. hit rate 3.5% among 310,000;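 note: the enzyme is Sfp with the accession as filed and its product quenches rhodamine fluorescence; 0% = enzyme reaction without inhibitor and -100% = no enzyme wells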
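Buffer: 50 mM Hepes-Na pH 7.6, 10 mM MgCl2, 0.01% Nonidet P-40, 0.01% BSA. Enzyme 15 nM, pre-exposed to compound 15 min; substrates then added and fluorescence change tracked over 30 min.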
RORgamma inh = ROR gamma (mouse) transcription inhibition. P51450. Drosophila S2 Gal4-RORgamma UAS-luciferase reporter, 20 h. Potency, µM (titrated, usually from 53.6 µM), for the others: top-dose activity change, negative = inhibition, hits mostly inhibitors. hit rate 5.4% among 310,000. AID 2551; note: nearly all actives have a fitted effect of over 60% in size
Target sequence (P51450 whole entry, looked up, the tested form may be a part): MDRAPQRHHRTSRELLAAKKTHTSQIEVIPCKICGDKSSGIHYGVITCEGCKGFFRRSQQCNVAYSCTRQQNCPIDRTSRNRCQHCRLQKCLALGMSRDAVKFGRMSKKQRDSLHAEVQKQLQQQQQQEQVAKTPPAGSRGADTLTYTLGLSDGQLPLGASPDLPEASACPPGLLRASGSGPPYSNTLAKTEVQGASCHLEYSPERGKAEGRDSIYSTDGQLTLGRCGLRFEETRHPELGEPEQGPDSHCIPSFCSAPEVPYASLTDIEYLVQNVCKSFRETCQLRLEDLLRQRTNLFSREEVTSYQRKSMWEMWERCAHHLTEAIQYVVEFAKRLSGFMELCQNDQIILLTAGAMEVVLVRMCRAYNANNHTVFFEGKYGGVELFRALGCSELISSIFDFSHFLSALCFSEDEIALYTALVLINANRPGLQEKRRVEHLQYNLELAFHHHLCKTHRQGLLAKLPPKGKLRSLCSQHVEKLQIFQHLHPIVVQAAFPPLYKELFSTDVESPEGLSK
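ROR gamma transcriptional activity was tracked as Gal4-UAS luciferase output in stably transfected Drosophila Schneider cells, with compound added 1 hr before 700 uM copper sulfate induction and a 20 hr ambient-temperature incubation.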
ALDH1A1 block = blocks purified human ALDH1A1 activity | hit rate 7.3% among 220,000 | P00352 | Purified ALDH1A1, NADH fluorescence, propionaldehyde substrate | Potency, µM (titrated, usually from 75.3 µM), without a hit: top-dose activity, negative = inhibition, hits mostly inhibitors; active = well fitted inhibition curve with a large enough effect, not every such curve was filed as active; inconclusive = small, poorly fitted or top-dose-only effect, or another doubt; inactive = no such curve, though single readings can be large or run the other way;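 note: plate controls were no enzyme wells and a reference inhibitor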
Gal4-VP16 FLuc = counter-screen for ROR gamma inhibitors: Gal4-VP16 reporter; Potency, µM (doses to about 53.6 µM), for inactives: at the highest dose activity, negative = inhibition, most hits filed as inhibitors; hit rate 3.5% among 310,000; AID 2546; Drosophila S2 Gal4-VP16 UAS-luciferase, luminescence, 20 h;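 note: Gal4-VP16 expression switched on by copper sulfate through the metallothionein promoter; nearly all actives have a fitted effect of over 50% in size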
PLK1 PBD block = PLK1 (human) polo-box domain binding inhibition; Plk1 PBD binding of FITC phosphopeptide, fluorescence polarization; P53350; Potency, µM, inactives show max response, negative = inhibition, most hits filed as inhibitors; AID 720504; hit rate 2.8% among 360,000; note: series mostly up to about 57 µM; nearly all actives have a fitted effect of over 65% in size
Numbers without * were called inactive; ? = inconclusive; . = not tested or not shown; [ ] = another dose, or the depositor's remark. Most compounds without a hit are left out; they make up all but 12% or so of the library. Unless noted, calls come from the whole dose curve; as a rule, active = well fitted curve in the direction sought with a large enough effect; inconclusive = small, poorly fitted or top-dose-only effect, or another doubt; inactive = no such curve, though single readings can be large; an effect the other way counts as inactive or inconclusive. Unless noted, % is set by controls: 0 for no effect and ±100 for the full control effect; potency is the fitted concentration of half-maximal effect.

SMILES	Sfp inh	RORgamma inh	ALDH1A1 block	Gal4-VP16 FLuc	PLK1 PBD block
Cc1ccc2nc(CN(C)C(=O)[C@H]3O[C@@H](n4ccc(N)nc4=O)[C@H](O)[C@@H]3O)[nH]c2c1	.	.	.	.	-3%
O=C(c1cc(-c2cccc(O)c2)on1)N1CCCCC1	-9%	0.71µM*	?	-18%	0%
Cc1ccc(SCCNC(=S)Nc2ccc(C)c(C)c2)cc1	33%	4.5µM*	?	8.9µM*	-8%
COc1ccccc1N(C)S(=O)(=O)c1ccc(Cl)c(C(=O)Nc2ccccc2N2CCOCC2)c1	.	.	.	.	-3%
COC(=O)c1cccc(-n2sc3ccccc3c2=O)c1	.	.	.	.	2.7µM*
COc1ccc(CC(=O)Oc2ccc(F)c(F)c2)cc1S(=O)(=O)N1CCOCC1	.	.	.	.	-3%
CCNC(=S)N/N=C(\C)c1cccc(C(F)(F)F)c1	2%	1.3µM*	-7%	4.5µM*	-8%
CCNc1ncc2ncc(=O)n(C)c2n1	10%	13%	?	5%	.
O=C1CCN(Cl)C(=O)N1Cl	.	.	.	.	-8%
c1ccc(C(NCc2cccnc2)(c2ccccc2)c2ccccc2)cc1	?	-31%	.	0%	.
CCOC(=O)NC1(NCC(C)C)Oc2ccccc2O1	79µM*	-33%	?	10%	-5%
CN1OC[C@@H]2CN(Cc3ccc(Cl)cc3)[C@H](c3cccc(Br)c3)C[C@@H]21	.	.	.	.	7%
COc1ccc(CNC(=O)CSc2ccsc2[N+](=O)[O-])cc1	17%	?	14µM*	?	?
COc1ccccc1-n1cnnc1SCC(=O)Nc1ncc(Cl)cc1Cl	9%	2%	4.5µM*	7%	30µM*
O=C(NCc1ccccc1)c1cccc(COc2ccccc2Cl)c1	18%	-13%	3%	-1%	3%
O=C(O)c1cc(N/N=C/c2ccc(-c3ccccc3)cc2)ccc1Cl	-20%	0%	.	-7%	9.5µM*
O=C(NNC(=O)c1ccccc1O)c1ccc(Br)cc1	27%	11µM*	.	20µM*	0%
COc1ccc(N2C(=O)CSC23C(=O)N2CCCc4cccc3c42)cc1 (stereo not drawn)	2%	15%	11µM*	-5%	-2%
O=C(c1cc(Cl)cc(Cl)c1)N1CCC2CC1c1cc(N3CCCCC3)ccc12 (stereo not drawn)	.	.	.	.	8%
O=C(NC(Cc1ccccc1)C(=O)N1CCN(c2ccc(F)cc2)CC1)c1ccccc1 (stereo not drawn)	.	.	.	.	-3%
CCOc1ccccc1CNn1cnnc1SCC(=O)NC(C)(C)C	.	.	.	.	-5%
COc1ccc(C(C)(O)c2nc(-c3cnc4ccccc4c3)cs2)cc1 (stereo not drawn)	.	.	.	.	-4%
COCCNC(=S)N/N=C(\C)c1ccccc1OC	5%	2.5µM*	9%	6.3µM*	0%
C/C(=N\NC(=O)CN(c1ccc(C)cc1)S(C)(=O)=O)c1cccs1	22%	-23%	1%	-2%	-15%
C=CCN1C(=O)/C(=C\c2cc(Br)c(OCc3ccccn3)c(OC)c2)SC1=S	14%	18%	0.28µM*	3%	-1%
SMILES	Sfp inh	RORgamma inh	ALDH1A1 block	Gal4-VP16 FLuc	PLK1 PBD block
C=CCNC(=S)NNC(=O)C(CCC(C)C)CC(C)(C)O (stereo not drawn)	?	14µM*	-4%	?	0%
Cc1ccc(OCc2nnn(CC(=O)NS(=O)(=O)c3c(C)noc3C)c2-c2ccccc2)cc1	.	.	.	.	-7%
COc1ccc2oc(=O)cc(-c3cc4cccc(OC)c4o3)c2c1	-1%	-14%	.	-14%	-11%
CC1S/C(=N/N=C/c2cccc([N+](=O)[O-])c2)NC1=O (stereo not drawn)	-12%	7%	.	-9%	4%
COc1cc(OC)c(-c2c3cc(O)c(=O)cc-3oc3cc(O)c(O)cc23)cc1OC	16µM*	?	10µM*	?	-57%
Cc1ccnc(NC(=O)c2ccccc2NC(=O)c2ccc(Cl)cc2Cl)c1	-26%	?	.	13µM*	-2%
O=C(/C=C/Nc1ccc(F)cc1Br)c1ccccc1	27%	2.5µM*	2%	7.1µM*	-9%
COC(=O)c1ccccc1O	12%	-2%[10 µM]	-1%	-1%	.
CN1CCN(c2ncc3nc(-c4cccs4)c(=O)n(C[C@H]4CCCO4)c3n2)CC1	3%	-8%	?	11%	.
CCN(CC)c1ccc(N=Cc2cc(Br)ccc2O)cc1	63µM*	18µM*	7.9µM*	?	-5%
O=C(NCc1n[nH]c(=S)n1-c1ccccc1)c1ccc(S(=O)(=O)N2CCCCC2)cc1	-11%	-11%	11µM*	-9%	?
C/C(=N\Nc1nc2ccccc2[nH]1)c1ccc2c(c1)OCO2	-14%	3.2µM*	-1%	11µM*	-21%
CC(=O)c1cccc(NC(=O)C2C3C=CC(C4CC34)C2C(=O)O)c1 (stereo not drawn)	14µM*	?	-11%	-3%[0.365 µM]	-4%
CC(=O)c1cccc(OCC(=O)N(C)CC(=O)Nc2ccc(F)cc2)c1	20%	8%	.	-4%	30µM*
N#C/C(=N\Nc1ccccc1)C(N)=S	18µM*	13µM*	.	?	-19%
CC(=O)c1c(OCC(=O)O)ccc2c(C)cc(=O)oc12	10%	1%	-8%	12%	-6%
O=C(N/N=C/c1cc([N+](=O)[O-])ccc1O)Nc1ccccc1	15%	4.5µM*	-12%	22µM*	-11%
O=C1NC2c3ccccc3CC2O1 (stereo not drawn)	16%	-5%	.	2%	10%
CCOC(=O)c1c(O)c2cc(Cl)ccc2n(CC)c1=O	?	9%	20µM*	-4%	1%
c1ccc(-c2nc(-n3ccnc3)nc(-n3ccnc3)n2)cc1	?	?	8%	5%	-6%
COc1ccc(CN2CCNC(=O)C2CC(=O)N(C)Cc2nc(C)cs2)c(OC)c1 (stereo not drawn)	5%	.	.	.	-8%
Cc1ccc2nc(Cl)c(C3CC(c4ccco4)=NN3S(C)(=O)=O)cc2c1 (stereo not drawn)	-27%	-1%	.	9%	-7%
